Rows were chosen to be rich in hits. Some 2.3% of all compounds tested hit in one or more screens of this group.
M1 ag: human M1 muscarinic receptor agonism; CHO-K1 hM1, Fluo-8 calcium fluorescence, agonist mode; 0% DMSO, 100% acetylcholine EC100; actives 0.33% (n = 360,000); P11229; activation, % at 3 µM;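 active means activation above the run's mean compound activation plus 3 SD, cut at about 16% in these data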;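 further: peak over basal fluorescence ratio within a 140 s kinetic read after compound addition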
Target sequence (P11229 whole entry, looked up): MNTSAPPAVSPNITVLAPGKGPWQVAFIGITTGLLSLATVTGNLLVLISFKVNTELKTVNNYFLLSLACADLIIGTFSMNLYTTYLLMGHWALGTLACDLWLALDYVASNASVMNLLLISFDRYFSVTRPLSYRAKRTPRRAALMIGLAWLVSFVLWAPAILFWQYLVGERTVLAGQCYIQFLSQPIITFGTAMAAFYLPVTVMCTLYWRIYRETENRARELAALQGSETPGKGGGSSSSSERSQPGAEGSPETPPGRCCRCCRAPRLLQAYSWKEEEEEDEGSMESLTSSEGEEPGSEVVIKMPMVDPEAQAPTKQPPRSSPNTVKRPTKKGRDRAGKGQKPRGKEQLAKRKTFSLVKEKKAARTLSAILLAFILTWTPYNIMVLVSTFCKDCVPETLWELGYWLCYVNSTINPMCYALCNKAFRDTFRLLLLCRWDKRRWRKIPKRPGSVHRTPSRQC
CHO-K1 Ca ag: counter-screen for M1 agonists: effect in parental CHO-K1 cells. actives 0.48% (n = 360,000). Fluo-8 calcium fluorescence; scaled to maximal ATP response, vehicle zero. activation, % at 3 µM; in the data active means activation above about 15%;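 further: untransfected CHO-K1 host cells lacking M1 receptor as counterscreen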
CHO-K1 Ca antag: counter-screen for M1 antagonists: effect in parental CHO-K1 cells | inhibition, % at 3 µM | actives 0.6% (n = 360,000) | ATP-induced calcium, Fluo-8 fluorescence;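 active means inhibition above a per-plate cutoff, the plate's mean sample inhibition plus 3 SD, cut at about 24% in these data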
CHRM1 PAM: human CHRM1 positive allosteric modulation. P11229. CHO-K1 hM1, Fluo-8 calcium fluorescence, ACh EC20; 0% = ACh EC20, 100% = maximal ACh. activation, % at 3 µM. actives 0.088% (n = 360,000); in the data active means activation above about 19%, passing the limit was not always enough
CHO-K1 Ca PAM: M1 PAM counterscreen hit in parental CHO-K1 cells; ATP EC20, Fluo-8 calcium fluorescence; 0% at ATP EC20, 100% at ATP max; actives 0.02% (n = 360,000); activation, % at 3 µM; AID 602247;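 active means activation above the run cutoff, the mean activation of all test compounds plus 3 SD, cut at about 40% in these data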;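 further: peak over basal fluorescence ratio in a 140 s read after ATP addition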
CHRM1 antagonist: human CHRM1 antagonism; P11229; CHO-K1 hM1, Fluo-8 calcium fluorescence, ACh EC80 antagonist; inhibition, % at 3 µM; actives 1.3% (n = 360,000);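 active means percent inhibition above its own plate's cutoff, namely the mean of that plate's compound wells plus 3 SD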;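 further: peak over basal fluorescence ratio during 140 s after agonist addition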
Of the large screens only hits and unclear results are named; the others gave an inactive call.

Cc1ccc(C2=NS(=O)(=O)N(C)C(C(=O)Nc3ccc(F)cc3F)=C2)cc1	CHRM1 antagonist 34
O=C(Nc1ccccc1)Nc1ccc(Br)cc1F	CHRM1 antagonist 46
CCCN(CCC)c1ncnc2nc[nH]c12	CHO-K1 Ca antag 29
Cc1cc([N+](=O)[O-])nn1CC(=O)Nc1cc(F)ccc1F	CHO-K1 Ca ag 16
O=C(Nc1ccc(Cl)cc1)c1cc(Br)ccc1OCC(=O)N1CCOCC1	none
CN(C)C(=O)/C(=C\c1ccc(-c2cccc([N+](=O)[O-])c2)o1)NC(=O)c1ccccc1	none
COc1ccc(CN(C)C(=O)c2cc(S(=O)(=O)N3CCCCCC3)ccc2OC)cc1OC	none
CCN(CC)Cc1cc(CCNC(=O)c2ccc(Cl)cc2)ccc1O	none
C#Cc1ccc([C@H]2C=C(C(=O)NCc3ccccc3)O[C@@H](OCC)[C@@H]2CCCO)cc1	CHRM1 antagonist 63.2
COc1cccc(Cl)c1NC(=O)N1CCN(c2cc(C)nc3ccccc23)CC1	none
CN1CCN(CC(O)(c2ccc(Cl)cc2)c2ccc(Cl)cc2)CC1	CHRM1 antagonist 72
Cc1c(C(C)NC(=O)c2cc(COc3cccc4cnccc34)on2)cnn1C (stereo unspecified)	CHO-K1 Ca ag 16
COc1cc(-c2nc3cccc(C)n3c2NCC2CCCO2)ccc1O (stereo unspecified)	none
NC(=O)c1ccccc1NC(=O)c1ccccc1Cl	none
CCCNCc1cc(Br)ccc1OCC(=O)NCCc1ccccc1	none
O=C(Nc1ccc(N2CCN(c3ccc(C(F)(F)F)cn3)CC2)nc1)c1cccs1	none
CCC1=NN(C(=O)COc2ccccc2)C(O)(c2ccc(Br)cc2)C1 (stereo unspecified)	CHO-K1 Ca ag 21.5
OC1(c2cccs2)CN(c2ccccc2)C2=[N+]1CCCC2 (stereo unspecified)	none
COc1ccc(NC(=O)COC(=O)Cc2ccc(-c3ccccc3)cc2)c(OC)c1	CHO-K1 Ca PAM 46
CCc1ccc(OCC(=O)Nc2ccc(-c3cc4ccccc4oc3=O)c(OC)c2)cc1	CHO-K1 Ca antag 26.2
Cc1cc(/C=N/n2cnnc2)c(C)n1-c1ccc(OCc2ccccc2F)cc1	CHRM1 antagonist 45
CN1CCC(OC(=O)COc2ccc(Br)cc2)CC1	CHRM1 antagonist 30.6
Cc1[nH]c2ccccc2c1/C=N\NC(=O)c1ccco1	CHRM1 PAM 24
Nc1nc(NCCN2CCOCC2)nc(NCc2ccccc2)c1[N+](=O)[O-]	none
CCOC(=O)C1=NN(C(=O)c2ccc(C)cc2)C(O)(c2ccc(Cl)cc2)C1 (stereo unspecified)	M1 ag 22
Clc1ccc(-c2ccc(-c3nn4c(-c5ccco5)nnc4s3)o2)cc1	none
COc1cccc(C2=Cc3ccc(F)cc3C(CC(C)=O)N2c2ccc(C#CC3(O)CCCCC3)cc2)c1 (stereo unspecified)	CHO-K1 Ca PAM 46 (no result: M1 ag, CHRM1 PAM, CHRM1 antagonist)
Cc1ccc(CNC(=O)CN2C(=O)CSc3ccc(S(=O)(=O)N4CCC(C)CC4)cc32)cc1	none
Cc1nc(C(F)(F)F)ccc1C(=O)N1CCCC(C)(C(=O)O)C1 (stereo unspecified)	none
COc1ccc(N2CC(O)(c3ccc(OC(F)F)cc3)[N+]3=C2CCCC3)cc1 (stereo unspecified)	CHRM1 antagonist 42
COc1ccc(CNC(=O)COC(=O)c2cc3ccccc3o2)cc1	CHRM1 antagonist 28.9
O=C(/C=C/c1ccc(Cl)c(Cl)c1)NCCCn1ccnc1	none
CSc1ccccc1CNc1nc(NCC2CC2)nc2ccsc12	CHRM1 antagonist 39
Cc1ccc2oc(C(=O)NCc3ccccc3)cc(=O)c2c1	none
COC(=O)c1ccc(CN2CCC(Oc3cccc(C(=O)N4CCOCC4)c3)CC2)cc1	M1 ag 18.5, CHRM1 antagonist 83.9

Source: PubChem
